Drawing on PubChem BioAssay (NCATS), this text covers Potency for 7 compounds.

Results filed as inconclusive are left out. Active and inactive are the calls of the source. The call rests on the fitted dose curve; in most records, active means well fitted curve in the direction sought with a large enough effect; inconclusive means small, poorly fitted or top-dose-only effect, or another doubt; inactive means no such curve, though single readings can be large; an effect the other way counts as inactive or inconclusive.

Assay [1] relates to Zika virus NS2B-NS3 protease (unlinked complex). Put plainly: Primary screen GU Rhodamine qHTS for Zika virus inhibitors: Unlinked NS2B-NS3 protease assay (AID 1347159). Further: nearly all actives have a fitted effect of over 60% in size. Further: potency means the concentration at half of the fitted maximal effect. The note with it: Recombinant ZIKV NS2B-NS3 protease, Rhodamine110 substrate fluorescence; series mostly up to 107 µM. Put shortly:
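Noncovalent NS2B hydrophilic domain–NS3 protease domain complex (25 nM) preincubated 15 min at room temperature with compounds (up to 114 microM) in 10 mM Tris-HCl pH 8.0, 0.01% Tween 20; 1.5 microM Rhodamine110 substrate added, fluorescence change over 15 min fitted to Hill equation.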
In general terms: In qHTS, concentration-response curves come from the screen itself.

For assay [2], the system named is Zika virus NS2B-NS3 protease (linked construct). Briefly: Primary screen NINDS Rhodamine qHTS for Zika virus inhibitors (AID 1347160). Further: nearly all actives have a fitted effect of over 55% in size. As to conditions: purified NS2B-NS3 protease, Rhodamine110 substrate fluorescence; series mostly up to 57.1 µM. The method in brief: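 Purified linked NS2B-NS3 protease (NS2B hydrophilic domain joined to NS3 protease by flexible linker), 25 nM in 10 mM Tris-HCl pH 8.0, 0.01% Tween 20. Compounds titrated, 15 min preincubation at room temperature; 1.5 microM Rhodamine110 substrate, FITC fluorescence change over 15 min.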

Assay [3] in a line: OV-KATE Cancer Cell Toxicity qHTS against the NCATS CANVASS Library (AID 1347345). Further: potency means the concentration at half of the fitted maximal effect. As to conditions: OV-KATE cells viability, CellTiter-Glo luminescence, 72 h. Put shortly:
(§1)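 Toxicity is measured over 72 h of compound exposure at 37 degrees C under 5% CO2. Each well holds 1000 cells, pre-incubated for 4 hours before dosing across an 11-point range. CellTiter-Glo luminescence gives viability.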

Assay [4] is described as follows: HPAF-II Cancer Cell Toxicity qHTS against the NCATS CANVASS Library (AID 1347346). Further: potency means the concentration at half of the fitted maximal effect; nearly all actives have a fitted effect of over 55% in size. As to conditions: HPAF-II viability, CellTiter-Glo ATP luminescence, 72 h. The method in brief: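 HPAF-II cells at 1000 cells/well were treated with an 11-point concentration series for 72 hours at 37 degrees C. Viability read by CellTiter-Glo luminescence.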
Assay [5] in a line: UWB1.289 Cancer Cell Toxicity qHTS against the NCATS CANVASS Library (AID 1347347). Further: potency means the concentration at half of the fitted maximal effect; nearly all actives have a fitted effect of over 60% in size. The note with it: UWB1.289 viability, CellTiter-Glo luminescence, 72 h. Put shortly:
as §1

Assay [6] can be described thus: OV-SAHO Cancer Cell Toxicity qHTS against the NCATS CANVASS Library (AID 1347348). Further: potency means the concentration at half of the fitted maximal effect; nearly all actives have a fitted effect of over 55% in size. The note with it: OV-SAHO viability, CellTiter-Glo luminescence, 72 h. The method in brief: as §1
Assay [7] can be described thus: Panc-1005 Cancer Cell Toxicity qHTS against the NCATS CANVASS Library (AID 1347349). Further: potency means the concentration at half of the fitted maximal effect; nearly all actives have a fitted effect of over 60% in size. As to conditions: Panc-1005 viability, CellTiter-Glo luminescence, 72 h. The method in brief: as §1
Assay [8] in a line: U-118MG Cancer Cell Toxicity qHTS against the NCATS CANVASS Library (AID 1347351). Further: potency means the concentration at half of the fitted maximal effect. The note with it: U-118MG viability, CellTiter-Glo luminescence, 72 h. The method in brief:
as §1

The nature of assay [9]: Tertiary RLuc qRT-PCR qHTS assay for Zika virus inhibitors (AID 1347169). Further: top concentration of the series differs between compounds; nearly all actives have a fitted effect of over 55% in size. As to conditions: infected Vero cells, reporter luminescence, 48-72 h; series mostly up to 26.6 µM. The method in brief: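 Orthogonal cell-based readout: luminescence measured 1-1.5 hrs after adding live-cell Renilla substrate to Vero cells that had been infected with ZIKV-RLuc (MOI 1-2) post-compound, incubated 48-72 hrs at 37 degrees C.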

On to `CC(C(O)/C=C/C(C)(C)O)C1CCC2(C)C3C(=O)C=C4C(CCC(O)C4(C)C)C3(C)CCC12C` (configuration not stated), for which the Potency entry in assay [1] and in assay [2] was “inactive” each time.

For `C/C1=C\CC[C@]2(C)O[C@@H]2[C@H](O)[C@H](C(C)C)[C@H](OC(=O)/C=C/c2ccccc2)C1`, the Potency result in assay [2] is “inactive”.

As to `C[C@]12C=C[C@@]3(CCC4[C@](C)(CO)CCC[C@@]4(C)C3CC1)C2` (some centres not stated), the Potency in assay [1] was 22.4 µM (active). Besides, the Potency entry in [2] is “inactive”.

Consider `C=C1C(=O)O[C@H]2[C@H]1CC/C(C)=C/CC[C@@]1(C)O[C@@H]21`, for which the Potency result in assay [1] and in assay [2] was “inactive” throughout. The Potency in assay [3] was 6.66 µM (active); in assay [4], 21.1 µM (active); in assay [5], 11.8 µM (active); in [6], 7.47 µM (active); in [7], 6.68 µM (active); in assay [8], 6.68 µM (active).

`CC(C)CC(=O)OC1OC=C(CO[C@@H]2O[C@H](CO)[C@@H](O)[C@H](O)[C@H]2O)C2CC(O)C(O)(CO)C12` (some centres not stated): the Potency entry in [1] and in assay [9] was “inactive” throughout.

As for `O=C(c1ccc2nccnc2c1)N1CCCCC1`, the Potency result in assay [2] was “inactive”.

Turning to `COc1ccc(C[C@H](N)C(=O)N[C@@H]2[C@H](O)[C@H](n3cnc4c(N(C)C)ncnc43)O[C@@H]2CO)cc1`, the Potency entry in assay [2] was “inactive”.
